Experimental data published in ChEMBL document CHEMBL4513216, “Probing the Open Global Health Chemical Diversity Library for Multistage-Active Starting Points for Next-Generation Antimalarials” (ACS Infect Dis, 2020).
The campaign covered roughly 69,000 compounds. About 8,600 (12%) showed an effect of 50% or more. The sample holds strong results, similar compounds and a random draw of the others, so the mix is not that of the screen.

tested on: Plasmodium berghei; assay: Screen against P. berghei liver stage (PbLuc), transformed with Luciferase, at 10uM; type: functional, HepG2; conditions: tested at 10 uM

Row | Structure (SMILES) | INHIBITION [%]
1 | COCc1nc2ncc3c(=O)n(-c4cccc(OC)c4)ccc3n2n1 | 16.1
2 | O=C(c1ccoc1)N1CCc2c(COCC3CC3)cncc2C1 | 64.9
3 | Cn1ccnc1CN1CCCC(CCCc2ccccn2)(C(N)=O)C1 (centres undefined) | 10.9
4 | O=S(=O)(NC1CCCCC12OCCO2)c1cc(F)cc(F)c1 (centres undefined) | 6.83
5 | CC1CCc2nc(O)c(C(=O)NCCc3cccs3)cc2C1 (centres undefined) | -111
6 | CN(Cc1cnn(C)c1)C(=O)NC1CCN(c2ncccn2)CC1 | 3.04
7 | Cc1nccn1-c1cccc(N2CCC(OCC3CCCCO3)CC2)n1 (centres undefined) | 95.9
8 | Cc1ccc(-c2noc([C@@H]3C[C@H](NC(=O)NC(C)C)CN3C)n2)cc1 | 23
9 | CN(C)c1nc2c(c(N3CCC(O)CC3)n1)CN(CC1CCOC1)CC2 (centres undefined) | 60.1
10 | O=C(C1CCOC1)N1Cc2ccccc2OC2(CCOCC2)C1 (centres undefined) | 12.8
11 | CN(Cc1nc(Cc2cccc(C(F)(F)F)c2)no1)C(C1CC1)C1CC1 | 27.6
12 | COc1cccc(C2CC(=O)Nc3nc(N)sc32)c1OC (centres undefined) | 5.53
13 | CC(Cn1cccn1)NCc1nc(-c2ccsc2)no1 (centres undefined) | 1.78
14 | O=C(c1ccco1)N1CCc2ncnc(Oc3cccnc3)c2CC1 | 29
15 | Nc1nc2c(c(=O)[nH]1)CCN(C(=O)c1ccccc1N1CCCC1)C2 | 8.24
16 | Cn1nc(COc2cccnc2)c2c1CCN(c1cnccn1)C2 | 53.5
17 | Cc1cccc(CNC(=O)Nc2ccn(CCCC(=O)N(C)C)n2)c1 | -6.52
18 | COc1ccc(NC(=O)Cn2ccc3c(=O)n(C)ccc32)cc1OC | -14.2
19 | CC(C)N(C(=O)Cn1c(-c2ccco2)cc2cccnc21)C(C)C | 39.3
20 | O=C(Cn1cc(Cl)cn1)N1CCCC(c2cc3ccccc3cn2)C1 (centres undefined) | 24.4
21 | CC(C)N(C(=O)c1ccccc1-c1nc2c([nH]1)CCNC2)C(C)C | 54.5
22 | O=C(c1ccsc1)N1CC[C@H]2C[C@@H](c3nnc(C4CC4)o3)O[C@@H]2C1 | -1.64
23 | FC1(F)CCN(Cc2ccccn2)CC12CCN(c1ncccn1)C2 (centres undefined) | 47.5

Row | Structure (SMILES) | INHIBITION [%]
24 | NC(=O)CCN(C(=O)c1cccc2c1OCO2)c1ccccc1 | 51.5
25 | COCCN1CCCn2cnc(CNC3CCCC3)c2C1 | 55.5
26 | COc1cccc(S(=O)(=O)CCN2CCCC2c2ccc[nH]2)c1 (centres undefined) | 32.3
27 | COCCN(Cc1ccoc1)S(=O)(=O)c1ccc(OC)c(Cl)c1 | 25.4
28 | Cc1ccnc(OCC(=O)N2CCN(c3ncccn3)CC2)n1 | -17.8
29 | O=c1[nH]c2cn(-c3cccc(F)c3)c(=O)n2n1Cc1ccc(Cl)cc1 | 28.7
30 | FC(F)CN1CCC(NCCc2ccc(-n3cccn3)cc2)CC1 | 6.83
31 | Cc1ccc(-c2nnc(CN3CC(n4cc(C)cn4)C3)o2)cc1 | -9.72
32 | CCOc1ccccc1OC1CCN(C(=O)c2cnsn2)CC1 | 21.5
33 | COc1cc(CN2CC[C@H](NC(C)=O)[C@@H](O)CC2)ccc1F | -13.7
34 | COCCN1C(=O)CCC12CCN(C(=O)NC(C)C)CC2 | -38.4
35 | CC(=O)N1[C@H](CN(C)C)C[C@@H]2CN(C(=O)c3cnc(C)cn3)CC[C@@H]21 | -50.4
36 | CN1CCN(Cc2ccncc2)C(=O)C12CCN(c1nccs1)CC2 | 58.5
37 | Cc1cnc(N2CCCC(O)C2)nc1-c1ccnn1C (centres undefined) | 16.6
38 | Cc1nc(C)c(C(=O)N2Cc3ccccc3OCC2CN(C)C)o1 (centres undefined) | 11.8
39 | COc1ccc(CN2C[C@@H]3CN(Cc4cccnc4)CCO[C@@H]3C2)cc1 | 64.5
40 | Cc1nn(C)c(Cl)c1S(=O)(=O)N(C)c1ccc(Cl)cn1 | 14.4
41 | Cc1cc(C(F)(F)F)n2nc(C3CCCN(S(C)(=O)=O)C3)cc2n1 (centres undefined) | 26.475
42 | CC(=O)NCc1cc(-c2cccs2)n(C2CCCC2)n1 | 1.74
43 | Cn1cc(-c2ncc(C(=O)NCCCn3ccccc3=O)s2)cn1 | 44.9
44 | CCc1cnc(N)nc1N1CCCC2(CCOCC2)C1 | -3.77
45 | O=C(c1cccnc1)N1CCc2c(COCC3CC3)cncc2C1 | -5.05
46 | COc1cccc(CNC(=O)N2CCN3CCNC(=O)C3C2)c1 (centres undefined) | 15.2

Row | Structure (SMILES) | INHIBITION [%]
47 | CN1CCN(C2CCN(CCOc3ccccc3F)CC2)C1=O | -22.9
48 | CC(C)C(=O)NCc1ccnc(Oc2ccc(F)cc2)c1 | 32.5
49 | CCc1nc(C2CCCN2Cc2ccn(C)c(=O)c2)no1 (centres undefined) | 21.255
50 | Cc1cnc2cc(C3CCN(C(=O)c4ccncc4)CC3)[nH]c2n1 | 38.8
51 | CC(=O)Nc1nc(CN2CCOC(Cn3cccn3)C2)cs1 (centres undefined) | 31.3
52 | CC(c1cccc(-c2ncc(C#N)c(N)n2)c1)N(C)C (centres undefined) | -0.996
53 | CN(C)C(=O)c1cc(-c2cnc(N)nc2)nc2cc(F)ccc12 | 60.2
54 | CCC(=O)Nc1cccc(OCC(=O)N[C@@H]2C[C@@H]3CC[C@H]2C3)c1 | -23.4
55 | CN1CCC(CNC(=O)c2ccc3cccc(Cl)c3n2)C1 (centres undefined) | 9.4
56 | COc1ccc(CNC2CCN(CCc3ccncc3)CC2)cc1O | -4.86
57 | NCC(CO)Cc1ccc(OC(F)(F)F)cc1 (centres undefined) | 19
58 | Cc1cc(NC(=O)C(C)Nc2cccc(COCc3ccco3)c2)on1 (centres undefined) | 39.5
59 | O=C(Nc1nnc(C(F)F)s1)NC(CCO)c1cccs1 (centres undefined) | 13.8
60 | CC(=O)N1CCC(NC(=O)c2ccccc2-n2cnnn2)CC1 | 35.9
61 | CNC(=O)c1cc2c(nc1NCC(C)C)CCN(S(=O)(=O)N(C)C)CC2 | -23.4
62 | CS(=O)(=O)N1CCC(C(=O)NCCCn2cc(Cl)cn2)CC1 | 40.3
63 | Cc1cn(Cc2ccc(F)c(F)c2)nc1N | 70.8
64 | COCCC1CCN([C@@H]2c3ccccc3C3(CCNCC3)[C@H]2O)CC1 | 11.6
65 | CN(C)C(=O)CN1CCC2(CCN(Cc3nccs3)CC2)C1=O | -21.3
66 | CCN(CC(=O)N(C)C)C(=O)c1ccc(-c2nc(C)cs2)cc1 | 30.9
67 | O=C(c1ccc(CN2CCCCC2)cc1)N1CCCC1c1cccs1 (centres undefined) | 31
68 | c1csc(CN2C[C@H]3CCC[C@@]3(COCC3CCOCC3)C2)n1 | 49.7
69 | Cc1cnc(NCc2csc(C(C)C)n2)nc1-c1cnn(C)c1 | 58.5

Row | Structure (SMILES) | INHIBITION [%]
70 | CCNC(=O)c1nnc2ccc(N3CCOCC3)cc2n1 | 30
71 | CC(C)N1CCC(c2nc3ccc(-c4ccnn4C)cn3n2)CC1 | 8.52
72 | CN1C(=O)CCC12CCN(c1ccc(C#N)cn1)CC2 | 38.5
73 | Cn1cccc1C(=O)N1CC[C@H]2[C@H]1CCN2CC1CCOCC1 | 27.5
74 | Cc1cc(C(=O)N2CCCC(c3nc(C)no3)C2)on1 (centres undefined) | 20
75 | CC(CNC(=O)c1cnc[nH]1)Oc1ccc(Cl)cc1 (centres undefined) | 20.9
76 | COCCNC(=O)c1cc(C2CC2)nc2onc(C3CCNC3)c12 (centres undefined) | 25.1
77 | CNC(=O)CCc1cc(C)nc(C2CCN(C(=O)CN(C)C)CC2)c1 | 4.9
78 | Cc1cc(Br)oc1C(=O)N1CCN(CC(N)=O)CC1 | 20.9
79 | c1cnc(N2CCO[C@H]3CN(Cc4c[nH]cn4)C[C@H]32)cn1 | 37.8
80 | Cc1cccc(-c2ccc(C(=O)NCC3CCCO3)c(=O)[nH]2)c1 (centres undefined) | -29.1
81 | CCCNC(=O)C1(Cc2cc(-c3ccccc3)no2)CCN(C(C)=O)C1 (centres undefined) | -3.94
82 | Cc1ccc(C(=O)N2C[C@@H](OCc3cccnc3)[C@H]3OCCC[C@@H]32)o1 | 35.4
83 | CC(C)N(C)C(=O)C1=NOC2(CCN(C(=O)c3ccc(Cl)cc3)C2)C1 (centres undefined) | -6.53
84 | Cc1cnn(CC(C)NCc2ccc(OCc3cscn3)cc2)c1 (centres undefined) | -11.4
85 | CN1CCOCC2(CCCN(C(=O)c3ccc(-n4cccc4)cc3)C2)C1 (centres undefined) | 50.9
86 | Cc1cccc(-c2nccnc2C2CCCN(C)C2)c1C (centres undefined) | 35.2
87 | COCCN1CCN(C(=O)NC2CC2)Cc2ccc(C)nc21 | 60.1
88 | Cc1cc(CN2C[C@@H]3CC[C@H]2CN(Cc2[nH]cnc2C)C3)on1 | 62.1
89 | Cc1ccc(CN2CCCC3(CCC(=O)N3)CC2)s1 (centres undefined) | -19.6
90 | CC1(C(=O)N2CCSCC2)CNCCO1 (centres undefined) | 34.825
91 | Cc1cc(C)n(-c2cncc(N3CCN(C(=O)C(C)C)CC3)n2)n1 | 14
92 | CC(C)Cc1nc(CN(C)CCOc2ccccc2F)no1 | 34.7

Row | Structure (SMILES) | INHIBITION [%]
93 | COc1cc(OC)cc(C(=O)NCC(c2cccn2C)N2CCCC2)c1 (centres undefined) | 28.4
94 | Cc1cc(C)n2c(CNCCNc3ccccc3)cnc2n1 | -35.2
95 | Cc1ccc(-c2nnc([C@H]3CCN(C4CCC4)C3)o2)cc1 | 4.07
96 | NS(=O)(=O)N1CCc2ccc(NC(=O)CC(F)(F)F)cc21 | 63.3
97 | CC(C)[C@H](Nc1cc(-c2ccncc2)nc2ccnn12)C(N)=O | 25.5
98 | Cc1cc(C)n(-c2cncc(N3CCN(C(=O)CN(C)C)CC3)n2)n1 | 52.6
99 | COc1ccc(CN2CCC=C(C(C)NC(C)=O)C2)cc1 (centres undefined) | 83.2
100 | Cc1ocnc1C(=O)N1CCC2(CC1)c1nc[nH]c1CCN2CC(C)C | 47.4
101 | CCOc1ccc(NC(=O)N(CCN(C)C)C(C)c2ccncc2)cc1 (centres undefined) | 14.3
102 | Cn1nccc1CN1CCOC(c2cccc(Nc3ccccn3)n2)C1 (centres undefined) | 78.6
103 | Cc1nn(C)c(C)c1S(=O)(=O)N(C)Cc1nn(C)c(Cl)c1Cl | 54.5
104 | Cc1ccc(C2c3c(n[nH]c3C)N=C3COC(=O)C32)cc1C (centres undefined) | 55.3
105 | Cc1ccc(-n2cccn2)cc1S(=O)(=O)N1C[C@H]2CC[C@@H](C1)N(C)C2 | 48.1
106 | CCO[C@H]1CN(C)C[C@@H]1NC(=O)c1cc(C)nc2ccc(C)cc12 | 28.4
107 | Cc1noc(C)c1S(=O)(=O)NC(=O)COc1ccc(C(C)C)cc1 | 4.1
108 | CCC(NC(=O)c1cnc(-c2cccnc2)nc1)c1ccnn1C (centres undefined) | -31.4
109 | O=C(c1cc(C2CC2)[nH]n1)N1CCN(Cc2ccc(Cl)cc2)CC1 | 74.7
110 | COCC1(CNc2cc(C(C)C)nc(N)n2)CC1 | 41.2
111 | CCC(CC)c1nnc(NC(=O)NC(C)Cn2cccn2)s1 (centres undefined) | 27.4
112 | Cc1cc(C[C@@H]2CCC[C@H]2NCc2cc(F)ccc2F)on1 | -1.85
113 | CN(C)CCN1C(=O)CCC12CCN(C(=O)c1cccnc1)CC2 | 13.2
114 | O=C(c1ccnnc1)N1CC[C@H]2C[C@H](c3ccncn3)O[C@@H]2C1 | 25.2
